Assay outcomes deposited in PubChem by National Center for Advancing Translational Sciences (NCATS).
Cruzain inh Det: qHTS Assay for Promiscuous and Specific Inhibitors of Cruzain (with detergent); 200,000 tested, 0.43% active; Potency, µM, for inactives: max response, negative = inhibition, most hits filed as inhibitors; purified cruzain, Z-FR-AMC fluorescence, 0.01% Triton;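 note: plate controls were neutral wells for no effect and buffer without enzyme for full effect; nearly all actives have a fitted effect of over 40% in size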
Target sequence (P25779 123-467 limits assumed): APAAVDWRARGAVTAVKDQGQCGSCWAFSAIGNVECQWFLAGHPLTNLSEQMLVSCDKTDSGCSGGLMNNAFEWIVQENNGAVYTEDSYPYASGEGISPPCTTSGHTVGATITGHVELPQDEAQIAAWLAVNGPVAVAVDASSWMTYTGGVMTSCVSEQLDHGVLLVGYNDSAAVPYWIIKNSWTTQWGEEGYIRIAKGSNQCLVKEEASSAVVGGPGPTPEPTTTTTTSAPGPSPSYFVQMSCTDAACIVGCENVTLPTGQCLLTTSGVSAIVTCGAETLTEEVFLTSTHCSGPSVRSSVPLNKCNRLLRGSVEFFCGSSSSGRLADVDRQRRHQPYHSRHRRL
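Enzyme 1.5 nM, Z-FR-AMC 2 uM, NaOAc 100 mM pH 5.5, DTT 5 mM, Triton X-100 0.01%; 15 min RT compound preincubation; kinetic ex360/em450, 60 s delta.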
Cruzain inh noDet: qHTS Assay for Promiscuous and Specific Inhibitors of Cruzain (without detergent); Potency, µM, for the others: max response, negative = inhibition, actives largely listed as inhibitors; 200,000 tested, 2.3% active; purified cruzain, Z-FR-AMC fluorescence, no detergent; AID 1476, 2009;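 note: plate controls were enzyme without inhibitor for no effect and buffer without enzyme for full effect; nearly all actives have a fitted effect of over 40% in size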
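Purified cruzain at 1.5 nM, pre-incubated 15 min with compound at room temperature in 100 mM sodium acetate pH 5.5, 5 mM DTT, 0.00005% Triton X-100. Reaction started with 2 uM Z-FR-AMC; AMC fluorescence increase over 60 s gives rate.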
* = called active by the depositor; ? = inconclusive; ! = not confirmed by another sample. Shown are actives, neighbours in structure and some others; about 2.5% of the full set was active somewhere. Calls come from the whole dose curve; as a rule, active = well fitted curve in the direction sought with a large enough effect; inconclusive = small, poorly fitted or top-dose-only effect, or another doubt; inactive = no such curve, though single readings can be large; an effect the other way counts as inactive or inconclusive. Potency is the fitted concentration of half-maximal effect.

SMILES	Cruzain inh Det	Cruzain inh noDet
O=C(Nc1ccc(Cl)cc1)c1ccc2c(c1)N(Cc1ccccc1)C(=O)c1ccccc1S2(=O)=O	-7%	?
c1ccc(-c2cc(-c3nnc4n3N=C(c3ccc5ccccc5c3)CS4)[nH]n2)cc1	-3%	25µM*
Cc1ccc(C(=O)NCC(=O)OCC(=O)Nc2ccc(Cl)cc2C(F)(F)F)cc1C	14µM*	?
CCn1c(=O)c2cc(C(=O)N(CCCOC(C)C)Cc3ccco3)sc2c2ccccc21	-12%	?
COc1ccc(N2CCN(C(=O)c3cc4c(=O)n(Cc5cccs5)ccc4nc3C)CC2)cc1	-5%	?
O=C(c1ccc2c(c1)OCO2)[C@@H]1[C@@H]2C(=O)N(C3CCCCC3)C(=O)[C@@H]2C2c3ccccc3C=CN21 (stereo partly specified)	-2%	20µM*
CN(C)c1ccc(C(CNC(=O)c2ccccc2Cl)N2CCc3ccccc32)cc1 (stereo unspecified)	-17%	32µM*
Cc1ccc(NC(=O)Nc2nc(-c3ccc(C)s3)cs2)cc1	4%	25µM*
COc1ccc(NC(=O)CN(c2cccc(C)c2C)S(=O)(=O)c2ccccc2)cc1OC	-9%	?
Cc1cc(-c2csc(N)n2)c(C)n1-c1ccc(Cl)c(Cl)c1	-8%	13µM*
Cc1ccc2c(c1)sc1nc(=O)n(-c3ccc(Cl)c(Cl)c3)c(=O)n12	-2%	20µM*!
O=C(OCC(=O)N1CCc2ccccc2C1)c1ccc(N2CCOCC2)c([N+](=O)[O-])c1	-7%	5%
CCc1c(C)sc2c1CCN(Cc1cccc(F)c1)C2c1ccccc1 (stereo unspecified)	-10%	-5%
CCCn1c2ccccc2c2nnc(SC(CC)C(=O)Nc3sc4c(c3C#N)CCCC4)nc21 (stereo unspecified)	0%	10µM*
N#C/C(=C/c1ccc(-c2ccccc2)o1)c1nc(-c2cccs2)cs1	-10%	7.9µM*
CCNC(=O)c1c(NC(=O)Cc2coc3ccc(CC)cc23)sc2c1CCCC2	-4%	-26%
Cc1cccn2c(=O)c3cc(C(=O)NC(C)(C)C)n(C)c3nc12	-5%	16%
CCOc1ccccc1NC(=O)c1nc[nH]c1C(=O)Nc1ccccc1OCC	3%	-5%
Cc1ccc(-n2nc3cc(C)c(NC(=O)c4ccc(-c5ccccc5)o4)cc3n2)cc1	-2%	-3%
CCCOc1ccc(Oc2nc(NC)nc(N3CCOCC3)n2)nn1	5%	7%
N#Cc1c(-c2ccccc2)cc(C2CC2)nc1SCC(=O)c1cccs1	1%	?
O=C(COc1ccc(/C=N/NC(=O)c2cc3ccccc3o2)cc1Br)Nc1ccccc1	25µM*	10µM*
Cc1cc(/C=C2\Cc3ccccc3C2=O)c(C)n1-c1ccccc1	-8%	16µM*
CCCN1C(=O)c2[nH]nc(-c3ccccc3O)c2C1c1ccc(OCc2ccccc2)c(OC)c1 (stereo unspecified)	-8%	?
O=S(=O)(c1ccc(Cl)c(Cl)c1)N1CCc2nc3ccccc3n2CC1	-6%	10µM*
SMILES	Cruzain inh Det	Cruzain inh noDet
CCN(CC)CCOC(=O)c1ccc(NC(=O)c2nn(-c3ccc(C)cc3)c(=O)c3c2c2ccccc2n3C)cc1	-20%	4%
CCc1c(O)nc(SCC(=O)Nc2ccc3c(c2)CCC3)[nH]c1=O	1%	-12%
N#Cc1c(N)nc(SCc2ccncc2)c(C#N)c1-c1cccs1	-6%	25µM*
Cc1cc(C)c(NC(=O)COc2ccccc2C(=O)Nc2ccc3c(c2)oc2ccccc23)c(C)c1	-5%	5µM*
C/C(=N\Nc1nc(-c2ccccc2)cs1)c1cccs1	?	7.9µM*
O=C(Cc1ccccc1)NCC(=O)OCC(=O)c1ccc([N+](=O)[O-])cc1	-14%	-18%
O=C(COC(=O)Cc1c(F)cccc1Cl)NCCC1=CCCCC1	-3%	1%
Cc1ccnc(NS(=O)(=O)c2ccc(NC(=O)c3cc(=O)c4ccc(C)c(C)c4o3)cc2)n1	-1%	-6%
Cc1cccc(CN2CCC(CNC(=O)c3c(C)oc4ncnc(N5CCCCC5)c34)CC2)c1	0%	-5%
COc1ccc(S(=O)(=O)c2c(C(=O)c3ccc(C)c(C)c3)cnc3ccc(C)cc23)cc1	-5%	13µM*
O=C(Nc1ccc(S(=O)(=O)N2CCCCC2c2cccnc2)cc1)c1ccc(F)cc1 (stereo unspecified)	-8%	-1%
Cc1cc(C)cc(OCC(=O)Nc2ccc(N3CCN(C(=O)c4ccco4)CC3)cc2)c1	-7%	5%
S=C(Nc1ccc(Oc2ccccc2)cc1)NC1CCCCCC1	-5%	5%
CNc1nnc(-c2cc3cc(Cl)ccc3oc2=O)s1	-4%	2%
O=C(Nc1ccc(SC(F)F)cc1)c1cc(-c2ccc3c(c2)OCCO3)on1	0%	7.9µM*
Cc1ccc(NC(=O)c2c(C)nc3sc(C(=O)Nc4ccc(F)cc4)c(N)c3c2-c2ccc(C)o2)c(C)c1	-3%	-17%
Cc1oc(-c2ccc(C(=O)NCc3ccccc3)cc2)nc1CS(=O)(=O)c1ccccc1	-6%	?
CC1CCN(S(=O)(=O)c2cn(CC(=O)Nc3ccc(F)cc3)c(=O)c3ccccc23)CC1	-4%	-14%
C=CCNc1ncnc2c1[nH]c1ccc(Cl)cc12	?	13µM*
COCCn1c(=O)c(-c2cccc(C#N)c2)nc2cnc(OCc3ccccc3)nc21	2%	1%
COC(=O)c1cccc(C23CC4(C2)[C@H](CN(Cc2ccc(-c5ccccc5)cc2)[C@@H]4c2ccccc2)C3c2ccccc2)c1 (stereo partly specified)	3%	13µM*
Cc1ccccc1-c1cncnc1NCc1cccnc1	0%	2%
COc1ccc(CCNc2nc3cc(OC)c(OC)cc3c3nc(-c4ccccc4)nn23)cc1OC	0%	-1%
Cc1ccc(CN2C(=O)C3(c4ccccc42)N(c2cccc(F)c2)C(=O)CS3(=O)=O)cc1 (stereo unspecified)	-5%	1.6µM*
COc1ccc(NC(=O)CSc2nnc(NC(=O)Nc3ccccc3)s2)cc1OC	-2%	9%
SMILES	Cruzain inh Det	Cruzain inh noDet
CCOC(=O)COc1cccc2c(=O)n(CC(=O)NCc3ccc4c(c3)OCO4)ccc12	-5%	-1%
Cc1sc2nc(COC(=O)c3ccc(N4CCCC(C)C4)c([N+](=O)[O-])c3)[nH]c(=O)c2c1C (stereo unspecified)	-5%	7.9µM*
Cc1ccc2c(c1)CCCN2C(=O)c1ccc2c(c1)OCO2	-3%	6%
Cc1cccc(NC(=O)C2CCC(CNS(=O)(=O)c3ccc4c(c3)CCCC(=O)N4)CC2)c1C (stereo unspecified)	0%	-11%
O=C(NCCOc1ccccc1)c1cc(C(=O)NCCOc2ccccc2)cc([N+](=O)[O-])c1	-5%	-2%
Cc1ccc(S(=O)(=O)CC(=O)Nc2nc3c(C)cc(C)cc3s2)cc1	-7%	13µM*
CCN(c1ccccc1)c1nnc(NC(=O)Nc2ccccc2F)s1	-3%	-11%
COc1ccc(-c2cc(C#N)nc(N3CCNCC3)n2)cc1	-24%	32µM*
CCOc1ccc(N=C2NC(=O)S/C2=C\c2ccc(Cl)cc2)cc1	-2%	4µM*
O=C(Nc1nc2ccccc2s1)c1cc(-c2ccco2)nc2ccccc12	-12%	-26%
COCCNC(=O)c1c(NC(=O)c2cc(=O)c3cc(C)cc(C)c3o2)sc2c1CCCC2	-1%	0%
